Assay results as given in ChEMBL document CHEMBL1157539, “Thousands of chemical starting points for antimalarial lead identification” (Nature, 2010).

system: HepG2; test: GSK_TCMDC: Percent inhibition of human HepG2 cell line. Test compounds present at 10uM.; assay type: functional

Row | SMILES | Inhibition [%]
1 | CCNc1cc(C(=O)N[C@@H](Cc2ccccc2)[C@H](O)CNC(C)CCCC(C)C)cc(N2CCCS2(=O)=O)c1.O=CO (stereo not given in full) | 2
2 | Cn1ccnc1CCC(=O)Nc1ccc(Cl)cc1C(=O)Nc1ccc(Cl)cc1 | 28
3 | COCCNCc1ccc(-c2cccc(CN(C(=O)NCCc3ccccc3)C3CCN(Cc4ccccc4)CC3)c2)cc1.O=C(O)C(F)(F)F | 25
4 | Br.C=CCc1cccc(C)c1OCCCON1C(=N)N=C(N)NC1(C)C | 65
5 | CN(C)CC(=O)Nc1cccc(Nc2nccc(NCC(O)c3ccccc3)n2)c1 (stereo not given) | 30
6 | Cn1nc(-c2ccccc2F)c2cc(C(=O)NC3CCN(Cc4ccccc4)CC3)sc21 | 5
7 | CC(=O)N1CCN(c2ccc(NC(=O)c3oc(-c4ccccc4)nc3C(F)(F)F)cn2)CC1 | 0
8 | O=C(Nc1cccc(CN2CCCN(Cc3ccc(O)cc3)CC2)c1)c1cccc(F)c1.O=C(O)C(F)(F)F | 22
9 | O=C(C=Cc1ccc(Cl)c(Cl)c1)NCCCCCN1CCC(CCNC(=O)c2cccc3ccccc23)CC1 | 17
10 | Cc1cc2cc(/C=C/C(=O)NC3CCC(CCN4CCc5ccc(C#N)cc5CC4)CC3)ccc2[nH]1.Cl (stereo not given) | 6
11 | Cc1nc(-c2ccncc2)sc1C(=O)Nc1ccc(Cl)cc1C(=O)Nc1ccc(Cl)cc1 | 2
12 | Cc1c(C)n(C2CCCC2)c2ncnc(OC3CCN(CC(=O)NC4CC4)CC3)c12 | 13
13 | COc1cc(C)ccc1N1CCN(CCCCNC(=O)c2ccc(NC(=O)c3ccc(Cl)cc3)cc2)CC1 | 30
14 | CCC(Cc1ccccc1)c1cc(O)c(Cc2ccc(-c3ccccc3)cc2)c(=O)o1 (stereo not given) | 3
15 | COc1cc(C(=O)NC2CCN(Cc3ccccc3)CC2)ccc1-c1cc2cc(Cl)c(Cl)cc2[nH]1.O=C(O)C(F)(F)F | 33
16 | O=C(/C=C/C=C/c1ccccc1)NCCCCCN1CCC(c2c[nH]c3ccccc23)CC1 | 28
17 | CN1CCCN(Cc2ccc(-c3ccc(NS(=O)(=O)c4cccc5cccnc45)cc3)cc2)CC1.O=C(O)C(F)(F)F | 35
18 | Cl.N=C(N)c1ccc(NN=Cc2ccc(Oc3ccc(C(=N)N)cc3)cc2)cc1 | 18
19 | Cc1cccc(-c2cc3cc(Nc4ccnc5cc(-c6nccs6)ccc45)ccc3[nH]2)c1.Cl | 0
20 | O=C(Nc1ccc(OC2CCN(Cc3ccc(F)cc3)C2)c(Cl)c1)c1ccccc1.O=C(O)C(F)(F)F (stereo not given) | 11

Row | SMILES | Inhibition [%]
21 | COc1cc(CNc2ncc(-c3ccsc3)c(-c3nccs3)n2)cc(OC)c1 | 3
22 | CC(C)N1CCC(N(Cc2ccc(-c3ccc(Cl)cc3)cc2)C(=O)Cn2c(CCc3cccc(F)c3F)cc(=O)c3ccccc32)CC1.O=C(O)C(O)C(O)C(=O)O | 62
23 | CCCNCc1ccc(-c2ccc(CN(CCOC)C(=O)c3cnc(C)cn3)cc2)nc1.O=C(O)C(F)(F)F | 0
24 | CC1CN(c2cnn(C/C=C/c3ccc(NC(=O)c4ccc(Cl)cc4)cc3)c(=O)c2Cl)CC(C)N1.O=C(O)C(F)(F)F (stereo not given) | 25
25 | Cc1ccc(C)c(CC(=O)N2CCC(n3c(C)nc4ccc(F)cc43)CC2)c1 | 0
26 | CC(C)(C(=O)Nc1ccc(N2CCC3(CCCN(CC4CC4)C3)CC2)c(Cl)c1)c1cccc(C(F)(F)F)c1 | 27
27 | Cc1cccc2nc(-c3cccc(-c4cccc(NC(=O)c5cn(C)c(=O)n5C)c4)c3)[nH]c12 | 5
28 | Cl.c1cc2c3c(cccc3c1)NC(CCCCCCCCC1=Nc3cccc4cccc(c34)N1)=N2 | 14
29 | CN(C(=O)c1cc2c(-c3cncnc3)cccc2[nH]1)c1ccccc1 | 1
30 | N=C(N)CCN(Cc1ccccc1)c1ccc(Cl)cc1 | 1
31 | O=C(NCC1CCN(Cc2cccc(F)c2)C1)c1cc(-c2cccc(C(F)(F)F)c2)cs1.O=C(O)C(F)(F)F (stereo not given) | 31
32 | COc1ccc2c(c1)CC(C)(C)NC2CCCCCCCCC1NC(C)(C)Cc2cc(OC)ccc21.O=C(O)C(=O)O (stereo not given) | 42
33 | Cc1cc(-c2ccc(CN3Cc4ccccc4C3)cc2)ccc1S(=O)(=O)NCCN1CCCC1.O=C(O)C(F)(F)F | 49
34 | COc1ccc(C(C(=O)NC2CCN(C[C@H](O)c3ccnc4ccc(OC)cc34)CC2)N2CCN(Cc3ccccc3)CC2)cc1 (stereo not given in full) | 18
35 | Cc1cccc(-c2nc3[nH]c(=O)cc(NC(=O)C(C)C)n3n2)c1 | 0
36 | COc1cc(OC)c2c(C)cc(NCCCN3CCOCC3)nc2c1 | 6
37 | CC(C)C[C@H](NC(=O)c1cc2ccccc2s1)C(=O)N[C@H]1CCN(Cc2ccc(OCCCN(C)C)c(Cl)c2)C1.O=C(O)C(F)(F)F | 83
38 | Nc1ncc(-c2ccsc2)c2ccc(-c3ccc4cn[nH]c4c3)cc12 | 18
39 | CN(C)CCOc1cc(NC(=O)Nc2ccc3c(c2)CCCC3=O)ccc1I | 29
40 | O=C(Nc1ccc(F)cc1)N1CCCN(c2ccnc3cc(Cl)ccc23)CC1.O=C(O)C(F)(F)F | 7
